Screening data from PubChem.
In the library only some 12% were active in any assay of this set; here they are far more common.
JMJD2A Tudor inh – qHTS Assay for Inhibitors of JMJD2A-Tudor Domain; 390,000 compounds, 4.4% hits; Potency, µM (titrated, usually from 114 µM), for inactives: at the top dose activity change, negative = inhibition, usual class: inhibitors; AlphaScreen JMJD2A-Tudor / H3K4me3 peptide binding; further: on the % scale 0 is the no-effect control and ±100 the full control effect; nearly all actives have a fitted effect of over 50% in size
Target sequence (O75164 whole entry, looked up, the tested form may be a part): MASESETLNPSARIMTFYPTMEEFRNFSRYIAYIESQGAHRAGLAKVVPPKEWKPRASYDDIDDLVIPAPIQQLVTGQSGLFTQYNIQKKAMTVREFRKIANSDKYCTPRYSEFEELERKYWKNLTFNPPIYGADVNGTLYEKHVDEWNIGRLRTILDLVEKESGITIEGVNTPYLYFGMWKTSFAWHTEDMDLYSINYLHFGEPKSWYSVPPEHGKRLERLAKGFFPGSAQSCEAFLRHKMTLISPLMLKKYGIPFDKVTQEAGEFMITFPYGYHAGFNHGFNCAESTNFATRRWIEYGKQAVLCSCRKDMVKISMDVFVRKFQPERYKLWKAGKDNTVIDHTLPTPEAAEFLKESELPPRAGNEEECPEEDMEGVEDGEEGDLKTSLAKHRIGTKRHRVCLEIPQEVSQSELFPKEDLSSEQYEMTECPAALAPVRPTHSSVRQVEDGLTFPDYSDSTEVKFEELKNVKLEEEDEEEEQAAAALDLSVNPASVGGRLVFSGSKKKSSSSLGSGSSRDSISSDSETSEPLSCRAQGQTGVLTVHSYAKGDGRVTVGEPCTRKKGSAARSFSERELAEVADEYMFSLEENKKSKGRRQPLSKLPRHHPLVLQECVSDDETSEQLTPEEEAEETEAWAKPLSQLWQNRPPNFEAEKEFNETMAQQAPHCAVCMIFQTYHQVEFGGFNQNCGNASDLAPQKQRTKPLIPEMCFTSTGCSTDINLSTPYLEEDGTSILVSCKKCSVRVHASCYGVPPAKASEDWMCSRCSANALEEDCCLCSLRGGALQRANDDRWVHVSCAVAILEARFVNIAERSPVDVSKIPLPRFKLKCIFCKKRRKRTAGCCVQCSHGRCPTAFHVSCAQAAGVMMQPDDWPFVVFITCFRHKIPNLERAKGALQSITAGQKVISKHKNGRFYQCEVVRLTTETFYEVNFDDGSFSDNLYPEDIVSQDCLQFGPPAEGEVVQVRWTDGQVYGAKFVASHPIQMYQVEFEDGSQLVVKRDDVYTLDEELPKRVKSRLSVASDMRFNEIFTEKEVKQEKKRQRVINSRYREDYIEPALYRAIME
HP1b chromo inh – HTS for Inhibitors of HP1-beta Chromodomain Interactions with Methylated Histone Tails. Potency, µM (doses to about 114 µM), inactives show top-dose activity change, negative = inhibition, actives largely listed as inhibitors. AlphaScreen HP1-beta / biotin-H3K9me3 peptide binding. 390,000 compounds, 0.56% hits. Chromobox protein homolog 1 (Homo sapiens), P83916. AID 540317, 2011; further: nearly all actives have a fitted effect of over 70% in size
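AlphaScreen: HP1-beta (50 nM) preformed 30 min with biotin-H3(1-18)K9me3 peptide (50 nM) in PBS pH 7.4, 0.01% Tween-20. Compound added for 30 min at RT, then streptavidin donor/nickel chelate acceptor beads (10 ug/mL) for 30 min.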
G9a inh – qHTS Assay for Inhibitors of Histone Lysine Methyltransferase G9a; G9a H3K9 monomethylation, AlphaScreen, 2 h; Histone-lysine N-methyltransferase EHMT2 (Homo sapiens), Q96KQ7; Potency, µM (titrated, usually from 102 µM), for inactives: at the highest dose activity, negative = inhibition, usual class: inhibitors; AID 504332, 2011; 350,000 compounds, 8.8% hits; further: on the % scale 0 is the no-effect control and ±100 the full control effect; nearly all actives have a fitted effect of over 75% in size
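AlphaScreen read-out: biotin-H3K9 peptide (500 nM) methylation by 20 nM enzyme with 20 uM SAM, 2 h at room temperature after 15 min compound preincubation; anti-monomethyl H3K9 antibody plus donor/acceptor beads, 10 min dark.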
Sfp inh – qHTS Assay for Inhibitors of Bacillus subtilis Sfp phosphopantetheinyl transferase (PPTase) | 310,000 compounds, 3.5% hits | Potency, µM, for the others: largest response in the series, negative = inhibition, most hits filed as inhibitors | Biochemical Sfp PPTase activity, qHTS | 4'-phosphopantetheinyl transferase ffp (Bacillus subtilis), Q9F4F7 | AID 1490, 2009;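 further: the enzyme is Sfp with the accession as filed and its product quenches rhodamine fluorescence; 0% = enzyme reaction without inhibitor and -100% = no enzyme wells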
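Compounds were incubated with enzyme (final 15 nM) for 15 min at room temperature before substrate addition started the reaction. Fluorescence at 525 nm excitation, 598 nm emission was recorded immediately and after 30 minutes.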
BAZ2B inh – qHTS Assay for Inhibitors of BAZ2B; Bromodomain adjacent to zinc finger domain protein 2B (Homo sapiens), Q9UIF8; AlphaScreen BAZ2B-H3K14Ac peptide displacement; Potency, µM (highest dose often 114 µM), for inactives: at the top dose activity change, negative = inhibition, most hits filed as inhibitors; 360,000 compounds, 4.4% hits; AID 504333, 2011; further: on the % scale 0 is the no-effect control and ±100 the full control effect; nearly all actives have a fitted effect of over 60% in size
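Inhibition is scored as reduced AlphaScreen emission. The BAZ2B/b-H3(5-23)K14Ac complex (50 nM each) in PBS pH 7.4, 0.01% Tween-20 meets compound (up to 110 uM) for 30 min at RT before bead addition.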
L3MBTL1 block – qHTS Assay for the Inhibitors of L3MBTL1. 230,000 compounds, 0.66% hits. Lethal(3)malignant brain tumor-like protein 1 (Homo sapiens), Q9Y468. AlphaScreen L3MBTL1–H3K9me1 peptide binding. Potency, µM (series often up to 57.1 µM), without a hit: top-dose activity, negative = inhibition, hits mostly inhibitors; further: on the % scale 0 is the no-effect control and ±100 the full control effect; nearly all actives have a fitted effect of over 60% in size
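AlphaScreen assay: L3MBTL1 (50 nM final) was preincubated 30 min at room temperature with biotinylated H3(1-15)K9me1 peptide (75 nM final), then 30 min with library compounds; streptavidin donor and nickel chelate acceptor beads (10 ug/mL final) added, 30 min dark.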
Starred values were filed as active, the others as inactive; ? = inconclusive; . = no result shown; [ ] = another dose, or the depositor's remark. The call rests on the fitted dose curve; in most records, active means well fitted curve in the direction sought with a large enough effect; inconclusive means small, poorly fitted or top-dose-only effect, or another doubt; inactive means no such curve, though single readings can be large; an effect the other way counts as inactive or inconclusive. Potency means the concentration at half of the fitted maximal effect.

SMILES	JMJD2A Tudor inh	HP1b chromo inh	G9a inh	Sfp inh	BAZ2B inh	L3MBTL1 block
Cc1nnc(N/N=C\c2ccc(-c3cccc(C(=O)O)c3)o2)n1N	25µM*	-9%	40µM*	-71%	79µM*	?
CC(C)=CCC12Oc3cc(O)ccc3C1(O)Oc1cc(O)c([C@H]3C=C(C)CC(c4ccc(O)cc4O)[C@H]3C(=O)c3ccc(O)cc3O)c(O)c1C2=O (stereo not given in full)	40µM*	-11%	.	.	.	.
COc1ccc(CC2SC(=Nc3ccc(F)cc3)NC2=O)cc1 (stereo not given)	3%	23%	56µM*	3%	-2%	.
CCC(C)NC(=O)CSc1nc2cc(S(=O)(=O)N3CCOCC3)ccc2n1CC (stereo not given)	-12%	18%	-34%	.	-10%	-12%
Cc1cc(Cl)c(C)c(S(=O)(=O)N2CCN(CC(=O)N3CCOCC3)CC2)c1Cl	-8%	21%	-26%[59 µM]	.	0%	2%
COc1cccc(NC(=O)/C=C/c2ccco2)c1	-30%	-2%	35µM*	35µM*	-32%	-12%
Cn1nnnc1Sc1ncnc2scc(-c3ccccc3S(C)(=O)=O)c12	-16%	.	.	.	.	.
COc1ccc(N2CCN(C(c3cccs3)C(C)NS(C)(=O)=O)CC2)cc1 (stereo not given)	-28%	10%	56µM*	-5%	.	.
Cc1c(/C=N/Nc2ccc([N+](=O)[O-])cn2)c2ccccc2n1Cc1ccccc1	-20%	19%	-11%[59 µM]	0%	-2%	.
COc1ccc([N+](=O)[O-])c(S(=O)(=O)c2ccc(Cl)cc2)n1	-28%	33%	18µM*	?	-29%	-3%
O=C1C2C3C=CC(C3)C2C(=O)N1c1ncn[nH]1 (stereo not given)	50µM*	?	?	-5%	?	-4%
COc1ccc(CN(C)CCc2ccccn2)c(OC)c1OC	1µM*	?	8%[2.33 µM]	?	28µM*	1%
CC1(C)CC2CC(C)(CN2c2ncnc3ccccc23)C1 (stereo not given)	-11%	20%	-17%[59 µM]	-1%	-5%	3%
COc1ccc(N2CCN(C(=O)CCc3ccc(S(=O)(=O)NCC(C)C)cc3)CC2)cc1	-32%	-10%	7.1µM*	9%	-35%	-17%
COC(=O)N/N=C/c1cccs1	-8%	29%	10%	15%	4%	3%
COc1ccc(/C=C2\SC(=S)N(CCCC(=O)N3CCOCC3)C2=O)cc1OC	-18%	-10%	9%	2%	-17%	.
Cc1ccc(NC(=O)CCNS(=O)(=O)c2ccc3[nH]c(=O)oc3c2)c(C)c1	-20%	26%	19%	8%	-6%	.
COc1ccc(CCC(=O)Nc2sccc2C#N)cc1	-13%	34%	?	-26%	.	1%
COc1cc2c(C=O)c3c4c(cc(OC)c(OC)c4c2cc1OC)CCN3C	.	.	.	-19%	.	.
CCN1C[C@@H]2[C@@H]3C(=O)N(Cc4ccccc4)C(=O)[C@@H]3[C@](Cc3ccccc3)(C1=O)N2C(=O)c1ccc(Br)cc1	-19%	36%	.	.	.	.
CCOC(=O)C1=C(N)Oc2ccc(Br)cc2[C@@H]1[C@@H](C#N)C(=O)OCC	.	.	.	-5%	.	.
Cc1cc2nc3c(=O)n(C)c(=O)n(C)c3nc2cc1N=CN(C)C	-12%	16%	16µM*	.	3%	.
CCN(CC)C(=O)Cn1cc(S(=O)(=O)CC(=O)NC2CCCCC2)c2ccccc21	-2%	25%	-28%	8%	-6%	-3%
C[C@]12c3[nH]c4ccc(Cl)cc4c3CCN1C(=O)[C@@H](CC(=O)NCc1ccco1)C[C@@H]2C(=O)N1CCCCC1	?	-8%	.	.	.	-5%
O=C(CSc1ncnc2nc[nH]c12)c1ccc(Cl)cc1	18µM*	-36%	.	50µM*	?	0%
SMILES	JMJD2A Tudor inh	HP1b chromo inh	G9a inh	Sfp inh	BAZ2B inh	L3MBTL1 block
O=C(CSCc1cnn(-c2ccccc2)c1-n1cccc1)N1CCN(Cc2ccccc2)CC1	?	-15%	40µM*	-5%	?	.
CCOC(=O)c1c(-c2ccc(C)cc2)csc1NC(=O)c1cc(-c2ccc(Cl)cc2)on1	-10%	24%	6%[59 µM]	.	-3%	.
CCSc1nnc(NC(=O)c2cnccn2)s1	79µM*	35%	9%[59 µM]	-4%	22%	12%
OC(CN1CCCCC1)Cn1c2ccccc2c2ccccc21 (stereo not given)	6%	44%	31%	1%	15%	.
COc1ccc(-c2cc(C(=O)Nc3sc4c(c3C#N)CCCC4)no2)cc1OC	2%	-8%	10µM*	.	-1%	.
C=CCc1cc(CN2CC(C)OC(C)C2)c(O)c(OC)c1 (stereo not given)	-8%	22%[57 µM]	.	.	.	.
CCC(Sc1ccc2nnc(-c3ccc(OC)c(OC)c3)n2n1)C(=O)O (stereo not given)	-20%	32%	7.9µM*	-17%	-1%	.
CN1CCC(=NNC(=O)C(=O)NC2CCCC2)CC1	40µM*	5%	-5%	11%	?	.
